Shown are actives, neighbours in structure and some others; about 10% of the full set was active somewhere.
HEK293 tox: kills HEK 293 cells; HEK 293 viability, ATP luminescence (CellTiter-Glo), 48-72 h; Potency, µM (highest dose often 115 µM), without a hit: at the top dose activity change, negative = cytotoxicity, most hits filed as inhibitors; actives 6.6% (n = 94,000); AID 1345083; note: nearly all actives have a fitted effect of over 60% in size
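Viability of HEK 293 cells, plated at 250 cells/well, was judged by cellular ATP after compound treatment for 48 or 72 hr. Luminescence was imaged 10 min after CellTiter-Glo addition at room temperature.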
hNpr1 antagonist: human Npr1 receptor antagonism | Potency, µM (titrated, usually from 46.3 µM), for the others: top-dose activity change, negative = inhibition, usual class: inhibitors | actives 1.6% (n = 76,000) | P16066 | AID 1347048 | HEK293 hNpr1 GloSensor cGMP, ANP-stimulated luminescence; calls by dose curve; note: nearly all actives have a fitted effect of over 60% in size
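HEK293 cells stably expressing human Npr1 and cGMP GloSensor pGS-40F, loaded 2 h with 2% GloSensor reagent, given compound 30 min at room temperature. Luminescence read before and 20 min after 0.1 nM hNppA.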
Luciferase inh: Photinus pyralis luciferase inhibition; P08659; purified P. pyralis luciferase, luminescence, biochemical; Potency, µM (top dose mostly 115 µM), most hits filed as inhibitors; actives 2.5% (n = 76,000); note: nearly all actives have a fitted effect of over 65% in size
Target sequence (P08659 whole entry, looked up): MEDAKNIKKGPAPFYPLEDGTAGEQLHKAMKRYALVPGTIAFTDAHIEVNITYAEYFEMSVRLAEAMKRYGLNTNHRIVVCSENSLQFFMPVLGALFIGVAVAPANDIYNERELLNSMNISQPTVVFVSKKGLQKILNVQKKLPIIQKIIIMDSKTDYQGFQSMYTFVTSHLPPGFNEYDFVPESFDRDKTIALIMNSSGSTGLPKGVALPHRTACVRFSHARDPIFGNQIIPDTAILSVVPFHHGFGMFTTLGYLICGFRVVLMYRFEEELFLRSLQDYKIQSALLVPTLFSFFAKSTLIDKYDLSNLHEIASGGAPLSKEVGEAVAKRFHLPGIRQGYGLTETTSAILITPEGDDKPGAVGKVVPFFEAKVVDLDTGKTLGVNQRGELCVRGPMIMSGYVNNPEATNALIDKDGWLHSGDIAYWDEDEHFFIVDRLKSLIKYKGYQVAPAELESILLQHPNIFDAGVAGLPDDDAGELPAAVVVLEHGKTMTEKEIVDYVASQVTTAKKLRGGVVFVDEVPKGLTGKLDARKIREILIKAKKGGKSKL
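Cell-free enzyme assay, 10nM P. pyralis luciferase, luciferin and ATP each at 10uM. Inhibition profiled over a 6-point titration, read as luminescence.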
GPT2 inhibitor: GPT2 alanine aminotransferase inhibition | Q8TD30 | Recombinant GPT2, coupled pyruvate oxidase/HRP Amplex Red fluorescence | Potency, µM (top dose mostly 57.7 µM), for the others: at the highest dose activity change, negative = inhibition, actives largely listed as inhibitors | actives 0.25% (n = 100,000) | AID 1671188; note: nearly all actives have a fitted effect of over 60% in size
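Recombinant GPT2 (10ng/uL) with 250uM a-KG and 2mM L-alanine, 30 min at room temperature, in HEPES pH 7.5 buffer. Pyruvate detected by pyruvate oxidase/HRP/Amplex Red fluorescence after 30 min in the dark; AOA (50uM) as positive control.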
3T3 cytotox: kills NIH 3T3 cells; Potency, µM (doses to about 96.7 µM), without a hit: at the top dose activity change, negative = cytotoxicity, actives largely listed as inhibitors; actives 4.3% (n = 94,000); NIH 3T3 viability, CellTiter-Glo ATP luminescence, 48-72 h; note: nearly all actives have a fitted effect of over 55% in size
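Luminescent ATP readout (CellTiter-Glo, 10 min RT) after 48 or 72 hr compound exposure of NIH 3T3 cells seeded at 400 cells/well in 1536-well format; quantitative HTS.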
Starred values were filed as active, the others as inactive; i = inactive; ? = inconclusive; . = no result shown; ! = not active in a repeat; [ ] = another dose, or the depositor's remark. Unless noted, calls come from the whole dose curve; as a rule, active = well fitted curve in the direction sought with a large enough effect; inconclusive = small, poorly fitted or top-dose-only effect, or another doubt; inactive = no such curve, though single readings can be large; an effect the other way counts as inactive or inconclusive. % is set by controls: 0 for no effect and ±100 for the full control effect; potency is the fitted concentration of half-maximal effect.

SMILES | HEK293 tox | hNpr1 antagonist | Luciferase inh | GPT2 inhibitor | 3T3 cytotox
CN(Cc1cccc(C(F)(F)F)c1)Cc1cncs1 | i | . | . | i | -11.8%[138 µM]
CN(Cc1cccnc1)C(=O)CCC[C@H]1NC[C@@H]2C[C@H]1CN(Cc1ccccc1)C2 | 4.8% | 2.1% | i | -11.5% | i
COc1ccccc1CNC(=O)C[C@@H]1CCNC[C@@H]1Cc1cc(-c2ccccc2)on1 | 63.1µM* | -21.8%[70.6 µM] | i | -19.3%[88.5 µM] | 79.4µM*
COC(=O)CNC(=O)C1CCCN(Cc2cccc(-c3ccccc3OC)c2)C1 (centres undefined) | -25.6% | . | . | 1.1% | ?
CCC1C(=O)NCCN1Cc1cn(-c2cccc(F)c2)nc1-c1ccc(C)o1 (centres undefined) | ? | -7.3% | 28.2µM* | -17.2% | ?
Cc1cc(=O)n(CC(=O)Nc2cc(Cl)ccc2C)c(N(C)Cc2ccccc2)n1 | 25.1µM* | -2.6% | i | -9.3% | ?
OCC1(Cc2ccccc2)CCCN(Cc2cnn(-c3cccc(Cl)c3)c2)C1 (centres undefined) | 79.4µM* | -1.3% | i | -15.1% | 79.4µM*
CCCNC(=O)c1cc2c(=O)[nH]c(-c3ccccc3)cn2n1 | ? | -25.1% | i | i | -26.7%
O=c1[nH]c(C2CCCN(Cc3cccc(-c4cccs4)c3)C2)nc2ccc(F)cc12 (centres undefined) | 31.6µM* | ? | i | -2.9% | 31.6µM*
O=Cc1cccc(N2CCN(C(=O)c3ccncc3)CC2=O)c1 | 3.1% | . | . | 1.7% | -13.9%
O=C(C[C@@H]1CCNC[C@@H]1Cc1cc(-c2ccccc2)on1)NCc1ccc(F)cc1 | 39.8µM* | -10.4%[70.6 µM] | i | ? | 39.8µM*
CCC1Oc2ccc(NS(=O)(=O)c3ccc(C)c(F)c3)cc2CN(Cc2ccc(OC)cc2)C1=O (centres undefined) | ? | -20.0% | i | -20.3% | 25.1µM*
O=C(c1ccc2nnc(-c3cc(C(F)(F)F)cc(C(F)(F)F)c3)n2c1)N1CCOCC1 | -4.6% | . | . | 3.0% | -25.3%
Nc1cc(-c2ccncc2)c[nH]c1=O | . | . | . | 10µM* | .
COc1ccccc1-c1cccc(CN)c1 | 100µM* | . | . | -17.4%[88.5 µM] | 126µM*
Cc1ccc(OCc2nc(C3CCCN3C(=O)Nc3ccccc3)no2)cc1 (centres undefined) | 89.1µM* | . | . | -6.6% | ?
CC(C)CNC(=O)c1ccc2nnc(Cc3ccc(Cl)cc3)n2c1 | ? | . | . | i | ?
O=C(NCc1cccc(F)c1)c1nc2c(o1)CCN(CCCc1ccccc1)CC2 | ? | -2.3%[70.6 µM] | i | i | 89.1µM*
O=C(C1CCCC1)N1CC2(CCNC2)OCc2ccccc21 (centres undefined) | i | . | . | i | i
Cc1nc(-c2ccc(F)cc2)n(CC(=O)Nc2cccc(Cl)c2)c(=O)c1CCO | ? | -17.5% | i | i | ?
Cc1cc(C)cc(-c2ccc(CN3CCCC(NC(=O)c4ccccc4F)C3)cc2)c1 (centres undefined) | 79.4µM* | . | . | i | ?
Cn1c(CN2CCOC[C@H]2c2ncc(-c3ccc(Cl)s3)[nH]2)nc2ccccc21 | ? | ? | i | -6.2%[88.5 µM] | 89.1µM*
O=C(Cc1ccccc1)NCCC1CCN(C(=O)Nc2ccc(F)cc2F)CC1 | -7.7% | -0.9% | i | i | -1.1%
CCC(=O)N1CCN(c2nc3c(s2)CC(C(=O)Nc2ccc(F)cc2F)CC3)CC1 (centres undefined) | 10µM* | ? | i | i | ?
COc1ccccc1-c1cc(C(=O)NCc2cccs2)nn2cnnc12 | -20.7% | . | . | -1.3% | -30.0%
SMILES | HEK293 tox | hNpr1 antagonist | Luciferase inh | GPT2 inhibitor | 3T3 cytotox
O=c1[nH]c(C2CCCN(Cc3ccc(-c4ccccc4)cc3)C2)nc2ccc(F)cc12 (centres undefined) | 31.6µM*! | ? | i | -0.3% | ?
COc1ccc(-c2nnc(C[C@@H]3C[C@@H](C(C)C)[C@H](CN4CCN(C)CC4)C=C3C)o2)cc1 | 31.6µM* | -2.1% | i | ? | 39.8µM*
COc1cccc(-c2ccccc2NC(=O)C2CCN(c3nccnc3C)CC2)c1 | ? | ? | i | -15.2% | 22.4µM*
COc1cccc(NC(=O)c2ccnc(-c3nnc4ccc(Nc5ccccc5)nn34)c2)c1 | 39.8µM* | -26.4% | i | -13.6% | 35.5µM*
Cc1nc2scc(CC(=O)NCC(C)C)n2c(=O)c1-c1cc(C)n(-c2cccc(Cl)c2)n1 | ? | 6.9% | i | i | -10.1%
CCc1nc2c(c(-c3ccc(Cl)cc3)n1)CN(C(=O)CCl)CC2 | ? | -15.6% | i | i | 22.4µM*
CC(=O)Nc1cccc(-c2cc3c(ccn3CC3CCN(C)CC3)c(N3CCOCC3)n2)c1 | -28.5% | 1.9% | i | -5.3% | ?
CNC(=O)c1cnc2c(c1)N(C(=O)Cc1ccc(C(C)C)cc1)CCC2 | ? | -14.5%[70.6 µM] | i | ? | ?
CC1=C[C@@H](CNC(=O)CCCC(=O)O)[C@H](C(C)C)C[C@H]1Cc1nc2ncccc2[nH]1 | -4.4%[172 µM] | 2.0%[70.6 µM] | i | -4.7%[88.5 µM] | -13.4%[174 µM]
O=C(Nc1ccc(Oc2ccccc2)cc1)N[C@H]1CO[C@H]2[C@@H]1OC[C@H]2OC(=O)Nc1cccc2ccccc12 | 17.8µM* | ? | i | ? | ?
COc1ccc(-c2noc([C@@H]3Cc4nc[nH]c4CN3Cc3ccc(NC(C)=O)cc3)n2)cc1 | -6.8% | 1.4% | 35.5µM* | ? | -22.1%
CC(C)N[C@H]1C[C@@H](Cc2cc(-c3ccccc3)on2)C1(C)C | 63.1µM* | 4.2%[70.6 µM] | ? | -2.6%[88.5 µM] | 63.1µM*
COc1ccc(-c2noc([C@@H]3CCCN3C(=O)c3ccc(Cl)cc3)n2)cc1OC | ? | -0.5% | i | i | ?
Cc1nn(C)c(C)c1S(=O)(=O)N1CCC2(CC1)c1[nH]c3ccccc3c1CCN2C | 89.1µM* | 2.6% | i | 2.3% | -17.6%
Cc1ccc(NC(=O)N2Cc3[nH]cnc3C[C@H]2c2nc(-c3ccncc3)no2)cc1 | i | -4.5%[70.6 µM] | i | -5.2%[88.5 µM] | 2.0%[174 µM]
COc1ccc2cc(C3CN(C(=O)c4ccc(C)cc4OC)CCO3)ccc2c1 (centres undefined) | 22.4µM* | ? | 22.4µM* | -11.9%[11.5 µM] | 44.7µM*
CCOc1ccccc1C(=O)NC1CCCN(c2cc(-c3ccc(F)cc3)[nH]n2)C1 (centres undefined) | 39.8µM* | -19.1% | i | -23.4% | 31.6µM*
CC(=O)N1CCC(Nc2cc(-c3ccc(Cl)cc3)nc3c(C)noc23)CC1 | ? | -0.3%[70.6 µM] | i | ? | ?
C[C@H]1[C@@H]2[C@@H](O)C([C@H](C)C(=O)N3CCCCC3)CC[C@@]2(C)CC[C@@H]1NC(=O)c1ccccn1 (some centres undefined) | -8.7% | -3.8% | i | ? | -27.6%

Screens from PubChem.
